Experimental data from PubChem BioAssay (EPA / NIEHS).
Records with an inconclusive call do not appear. Active and inactive are the calls of the source. The calls were made as follows, unless noted: active = hit-call score of the fitted dose curve at least 0.9, where 1 is the maximum; inactive = score below 0.9.

Tests used:
[1] = ATG_PBREM_CIS: Attagene CIS-FACTORIAL HepG2 Assay for human Phenobarbital-responsive Enhancer Module (PBREM) (AID 2282955); conditions: HepG2 PBREM cis-reporter, Attagene multiplexed transcription; actives raise or lower the signal
Summary of the method: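 Readout: reporter mRNA, fluorescent RT-PCR fragments separated by capillary electrophoresis. System: HepG2 transiently transfected with cis-regulated reporter units. Exposure: 24 h. Analysis: bidirectional, DMSO baseline.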

[2] = target: Paired box protein Pax-6 (Homo sapiens) (UniProt P26367); test: ATG_Pax6_CIS: Attagene CIS-FACTORIAL HepG2 Assay for human Paired Box 6 (PAX6) (AID 2282956); conditions: HepG2 CIS-FACTORIAL PAX6 reporter transcription, RNA readout; actives raise or lower the signal
Summary of the method: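 Transient MRTU transfection of HepG2 → compound exposure 24 h → TriZol RNA, oligo(dT) RT → PCR, 6-FAM primer extension, HpaI cut → capillary electrophoresis; activity fitted both directions against DMSO.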

[3] = ATG_PXRE_CIS: Attagene CIS-FACTORIAL HepG2 Assay for human Pregnane X Receptor Element (PXRE) (AID 2282957); conditions: HepG2 Attagene CIS-FACTORIAL PXRE reporter, mRNA; actives raise or lower the signal
Summary of the method: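 HepG2 cells transiently transfected with cis-regulated multiple reporter transcription units; endogenous factor activity measured as reporter mRNA 24 h after dosing. RT-PCR, fluorescent primer extension, HpaI digestion, capillary electrophoresis; bidirectional fit versus DMSO baseline.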

[4] = ATG_PPRE_CIS: Attagene CIS-FACTORIAL HepG2 Assay for human Peroxisome Proliferator-activated Response Element (PPRE) (AID 2282958); conditions: HepG2 PPRE cis-element reporter, Attagene transcription factor profiling; actives raise or lower the signal
Summary of the method: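 After human HepG2 hepatoma cells were transiently transfected with cis-promoter reporter constructs, they were exposed to test chemicals for 24 hours. Reporter RNA was then reverse-transcribed, PCR-amplified, FAM-labeled, HpaI-digested and quantified by capillary electrophoresis.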

[5] = ATG_RORE_CIS: Attagene CIS-FACTORIAL HepG2 Assay for human RAR-related Orphan Receptor Element (RORE) (AID 2282959); conditions: HepG2 Attagene cis-factorial RORE reporter, mRNA; actives raise or lower the signal
Summary of the method: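 Measured here: transcript induction of a cis-regulated reporter in HepG2 cells transiently transfected via FuGene 6. After 24 h, RNA was processed by RT-PCR and fluorescent capillary electrophoresis; DMSO defined baseline activity.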

[6] = ATG_Sox_CIS: Attagene CIS-FACTORIAL HepG2 Assay for human SRY-box transcription factor (SOX) (AID 2282960); conditions: HepG2 Attagene cis-factorial SOX reporter, mRNA; actives raise or lower the signal
Summary of the method: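 Using transiently transfected HepG2 cells, reporter transcription driven by cis elements was assessed 24 h after dosing. Signal was fluorescence of capillary-separated RT-PCR products, with DMSO defining baseline activity.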

[7] = target: Transcription factor Sp1 (Homo sapiens) (UniProt P08047); test: ATG_Sp1_CIS: Attagene CIS-FACTORIAL HepG2 Assay for human Specificity Protein 1 (Sp1) (AID 2282961); conditions: HepG2 Sp1 cis-reporter transcription, actives raise or lower the signal
Summary of the method: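 After transient transfection of HepG2 cells with cis-promoter reporter units and 24 h chemical treatment, reporter transcripts were quantified by RT-PCR and capillary electrophoresis fluorescence. Gain- and loss-of-signal fitted against DMSO.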

[8] = ATG_SREBP_CIS: Attagene CIS-FACTORIAL HepG2 Assay for human Sterol Regulatory Element Binding (SREBP) (AID 2282962); conditions: HepG2 Attagene cis-factorial SREBP reporter, mRNA; actives raise or lower the signal
Summary of the method: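 Transfected HepG2 (cis-regulated reporter library, endogenous TFs) → compound 24 h → total RNA → oligo(dT) RT → reporter-specific PCR → FAM primer extension, HpaI cut → CE fluorescence. Fit bidirectional vs DMSO.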

[9] = target: Signal transducer and activator of transcription 3 (Homo sapiens) (UniProt P40763); test: ATG_STAT3_CIS: Attagene CIS-FACTORIAL HepG2 Assay for human Signal Transducer and Activator of Transcription 3 (STAT3) (AID 2282963); conditions: HepG2, Attagene cis-factorial STAT3 reporter transcription; actives raise or lower the signal
Summary of the method: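 HepG2 cells transiently transfected with multiple cis-element-driven reporter units report endogenous transcription factor activity. After 24 h compound exposure, reporter mRNA is measured by RT-PCR, 6-FAM labelling, HpaI digestion and capillary electrophoresis. Fitted bidirectionally versus DMSO.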

[10] = ATG_TA_CIS: Attagene CIS-FACTORIAL HepG2 Assay for human TA Basal Promoter (AID 2282964); conditions: HepG2 Attagene CIS-factorial TA basal promoter reporter; actives raise or lower the signal
Summary of the method: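 HepG2 cells transiently transfected with multiplexed cis-promoter reporter units, dosed 24 h. Reporter mRNA measured by RT-PCR, 6-FAM labelling, HpaI digestion and capillary electrophoresis; bidirectional fit versus DMSO baseline, serving as background control.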

[11] = ATG_TCF_b_cat_CIS: Attagene CIS-FACTORIAL HepG2 Assay for human T-Cell-Factor with beta-catenin (TCF/b-cat) (AID 2282965); conditions: HepG2 TCF/beta-catenin cis-reporter transcription, actives raise or lower the signal
Summary of the method: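 HepG2, transient MRTU transfection, cis-element-driven reporters (endogenous TFs). 24 h compound exposure. Readout: reporter mRNA by RT-PCR + 6-FAM primer extension, HpaI digest, capillary electrophoresis. Gain/loss fit vs DMSO baseline.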

[12] = ATG_TAL_CIS: Attagene CIS-FACTORIAL HepG2 Assay for human TAL Basal Promoter (AID 2282966); conditions: HepG2 Attagene cis-factorial TAL promoter reporter; actives raise or lower the signal;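 also: background control endpoint measuring basal TAL promoter reporter mRNA not a specific factor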
Summary of the method: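 HepG2 cells were transiently transfected with promoter-driven multiplexed reporter units and dosed for 24 h. Reporter mRNA was measured by RT-PCR with capillary electrophoresis fluorescence; bidirectional fits used DMSO as baseline, serving as a background control.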

[13] = ATG_TGFb_CIS: Attagene CIS-FACTORIAL HepG2 Assay for human Transforming Growth Factor (TGF) (AID 2282967); conditions: HepG2 Attagene CIS TGFb reporter, mRNA transcription; actives raise or lower the signal
Summary of the method: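 HepG2 cells transiently transfected with cis-promoter-driven multiplexed reporter units; 24 h compound exposure. Reporter mRNA measured by RT-PCR, 6-FAM labeling, HpaI digestion and capillary electrophoresis; bidirectional fit versus DMSO baseline.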

[14] = ATG_VDRE_CIS: Attagene CIS-FACTORIAL HepG2 Assay for human Vitamin D Receptor Element (VDRE) (AID 2282968); conditions: HepG2 VDRE cis-reporter transcription, actives raise or lower the signal
Summary of the method: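 Transiently transfected HepG2 cells carrying cis-regulated reporter transcription units were exposed for 24 h. Reporter mRNA was measured by RT-PCR with fluorescent labelling and capillary electrophoresis, and fitted in both directions against DMSO.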

[15] = target: Nuclear receptor subfamily 1 group I member 3 (Homo sapiens) (UniProt Q14994); test: ATG_CAR_TRANS: Attagene TRANS-FACTORIAL HepG2 Assay for human Constitutive Androstane Receptor (CAR) (AID 2282969; active = hit-call score of the fitted dose curve at least 0.9, where 1 is the maximum;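 also: activators raise reporter mRNA above DMSO so AC50 marks induction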); conditions: HepG2 Attagene TRANS-FACTORIAL CAR reporter
Summary of the method: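 HepG2 cells transiently transfected with GAL4-UAS reporter units; TRANS format reads activity of exogenous chimeric NR-Gal4 protein. After 24 h dosing, reporter mRNA quantified by RT-PCR, 6-FAM labelling and capillary electrophoresis; gain of signal fitted against DMSO.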

[16] = target: Estrogen receptor (Homo sapiens) (UniProt P03372); test: ATG_ERa_TRANS: Attagene TRANS-FACTORIAL HepG2 Assay for human Estrogen Receptor alpha (ERa) (AID 2282970; active = hit-call score of the fitted dose curve at least 0.9, where 1 is the maximum); conditions: HepG2 Attagene TRANS ERa GAL4 reporter, mRNA
Summary of the method: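 HepG2 cells transiently transfected with multiplexed GAL4-UAS reporter units; ERa activity read via exogenous chimeric NR-Gal4 protein. After 24 hour compound exposure, reporter mRNA measured by RT-PCR with 6-FAM labelling and capillary electrophoresis; gain-of-signal fitted relative to DMSO.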

[17] = target: X-box-binding protein 1 (Homo sapiens) (UniProt P17861); test: ATG_Xbp1_CIS: Attagene CIS-FACTORIAL HepG2 Assay for human X-box Binding Protein 1 (XBP1) (AID 2282972); conditions: HepG2 XBP1 cis-element reporter, Attagene multiplex; actives raise or lower the signal
Summary of the method: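 HepG2, transient MRTU transfection (cis-promoter driven), 24 h compound exposure. Total RNA → oligo(dT) RT → PCR → 6-FAM labeling → HpaI cut → CE. Bidirectional fit vs DMSO.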

[18] = ATG_M_19_TRANS: Attagene TRANS-FACTORIAL HepG2 Assay for M19 Transcription Factor (Internal Marker) (AID 2282974; active = hit-call score of the fitted dose curve at least 0.9, where 1 is the maximum); conditions: HepG2 Attagene TRANS-FACTORIAL M19 internal marker reporter
Summary of the method: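 Gain-of-signal in reporter mRNA, relative to DMSO, was scored from capillary electrophoresis fluorescence. HepG2 cells carried transiently transfected multiple reporter transcription units and were incubated with test chemicals for 24 h.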

[19] = target: Steroid hormone receptor ERR1 (Homo sapiens) (UniProt P11474); test: ATG_ERRa_TRANS: Attagene TRANS-FACTORIAL HepG2 Assay for human Estrogen-Related Receptor alpha (ERRa) (AID 2282971; active = hit-call score of the fitted dose curve at least 0.9, where 1 is the maximum); conditions: HepG2 Attagene TRANS reporter, ERRa transactivation
Summary of the method: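 HepG2 cells transiently transfected with multiplexed GAL4-UAS reporter units reading chimeric ERRa-Gal4 activity; 24 h compound exposure. Reporter mRNA measured by RT-PCR, 6-FAM labelling, HpaI digest and capillary electrophoresis; gain of signal fitted versus DMSO baseline.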

Measured: AC50

Sequence of Paired box protein Pax-6 (Homo sapiens) (P26367 whole entry, looked up): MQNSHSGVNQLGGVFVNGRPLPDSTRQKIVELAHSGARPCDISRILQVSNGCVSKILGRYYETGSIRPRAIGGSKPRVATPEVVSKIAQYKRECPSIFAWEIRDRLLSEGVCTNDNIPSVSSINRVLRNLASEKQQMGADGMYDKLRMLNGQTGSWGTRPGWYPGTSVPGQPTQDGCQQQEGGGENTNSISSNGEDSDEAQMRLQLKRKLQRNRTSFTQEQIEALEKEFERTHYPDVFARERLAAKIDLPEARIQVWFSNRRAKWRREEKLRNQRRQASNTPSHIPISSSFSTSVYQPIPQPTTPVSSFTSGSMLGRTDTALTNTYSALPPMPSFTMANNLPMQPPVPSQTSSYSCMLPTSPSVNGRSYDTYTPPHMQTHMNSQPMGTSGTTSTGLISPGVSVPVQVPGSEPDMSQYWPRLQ
Sequence of X-box-binding protein 1 (Homo sapiens) (P17861 whole entry, looked up): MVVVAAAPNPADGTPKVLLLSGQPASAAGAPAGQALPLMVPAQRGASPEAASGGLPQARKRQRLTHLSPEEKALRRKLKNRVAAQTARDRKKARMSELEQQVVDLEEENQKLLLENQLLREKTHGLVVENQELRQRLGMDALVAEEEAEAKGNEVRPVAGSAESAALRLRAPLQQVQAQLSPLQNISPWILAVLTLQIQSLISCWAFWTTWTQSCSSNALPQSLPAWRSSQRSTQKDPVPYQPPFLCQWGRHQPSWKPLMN
Sequence of Signal transducer and activator of transcription 3 (Homo sapiens) (P40763 whole entry, looked up): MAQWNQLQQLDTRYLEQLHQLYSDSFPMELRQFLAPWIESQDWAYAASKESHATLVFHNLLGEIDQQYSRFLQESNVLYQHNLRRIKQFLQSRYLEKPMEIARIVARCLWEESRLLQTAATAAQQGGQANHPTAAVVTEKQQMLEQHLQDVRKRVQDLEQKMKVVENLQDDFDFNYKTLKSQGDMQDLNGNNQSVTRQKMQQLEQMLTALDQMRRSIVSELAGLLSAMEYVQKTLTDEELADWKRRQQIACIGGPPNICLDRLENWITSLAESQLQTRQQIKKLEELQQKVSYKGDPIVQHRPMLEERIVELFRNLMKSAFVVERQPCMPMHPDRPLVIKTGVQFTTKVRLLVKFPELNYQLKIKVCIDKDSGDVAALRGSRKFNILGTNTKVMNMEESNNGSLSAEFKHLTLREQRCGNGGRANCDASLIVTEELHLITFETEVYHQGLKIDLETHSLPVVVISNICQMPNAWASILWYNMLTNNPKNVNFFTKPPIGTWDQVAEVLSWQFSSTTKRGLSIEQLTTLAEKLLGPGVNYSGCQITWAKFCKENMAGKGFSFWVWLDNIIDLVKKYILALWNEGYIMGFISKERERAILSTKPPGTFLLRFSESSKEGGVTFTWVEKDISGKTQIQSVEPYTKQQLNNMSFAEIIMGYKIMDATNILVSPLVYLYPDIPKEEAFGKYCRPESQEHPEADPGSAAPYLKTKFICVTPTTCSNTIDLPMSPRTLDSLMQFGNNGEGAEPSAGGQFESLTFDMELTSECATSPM
Sequence of Nuclear receptor subfamily 1 group I member 3 (Homo sapiens) (Q14994 whole entry, looked up, the tested form may be a part): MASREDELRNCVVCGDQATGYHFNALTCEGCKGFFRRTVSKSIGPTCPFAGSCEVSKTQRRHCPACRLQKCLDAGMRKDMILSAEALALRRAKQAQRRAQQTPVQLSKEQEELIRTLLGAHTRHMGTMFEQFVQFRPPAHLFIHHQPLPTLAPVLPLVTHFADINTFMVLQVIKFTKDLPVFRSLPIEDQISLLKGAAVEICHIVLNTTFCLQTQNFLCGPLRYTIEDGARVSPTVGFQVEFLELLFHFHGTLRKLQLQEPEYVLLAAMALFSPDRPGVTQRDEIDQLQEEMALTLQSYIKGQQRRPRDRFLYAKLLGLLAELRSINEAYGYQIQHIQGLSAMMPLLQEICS
Sequence of Estrogen receptor (Homo sapiens) (P03372 whole entry, looked up, the tested form may be a part): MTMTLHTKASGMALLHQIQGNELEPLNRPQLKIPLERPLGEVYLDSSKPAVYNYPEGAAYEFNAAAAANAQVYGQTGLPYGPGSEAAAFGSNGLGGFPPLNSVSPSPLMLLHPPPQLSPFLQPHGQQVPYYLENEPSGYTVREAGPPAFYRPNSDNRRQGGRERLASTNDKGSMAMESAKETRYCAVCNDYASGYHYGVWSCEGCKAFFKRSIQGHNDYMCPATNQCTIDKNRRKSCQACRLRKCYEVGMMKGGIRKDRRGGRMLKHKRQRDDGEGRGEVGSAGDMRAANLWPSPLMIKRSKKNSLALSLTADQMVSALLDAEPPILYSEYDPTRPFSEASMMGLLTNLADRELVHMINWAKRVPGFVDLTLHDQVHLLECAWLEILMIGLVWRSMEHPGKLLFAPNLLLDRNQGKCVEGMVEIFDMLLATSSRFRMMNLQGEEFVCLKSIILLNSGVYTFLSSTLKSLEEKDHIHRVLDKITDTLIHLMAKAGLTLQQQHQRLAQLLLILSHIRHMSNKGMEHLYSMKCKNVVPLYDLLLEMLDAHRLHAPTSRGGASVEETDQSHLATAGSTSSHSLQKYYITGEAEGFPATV
Sequence of Transcription factor Sp1 (Homo sapiens) (P08047 whole entry, looked up): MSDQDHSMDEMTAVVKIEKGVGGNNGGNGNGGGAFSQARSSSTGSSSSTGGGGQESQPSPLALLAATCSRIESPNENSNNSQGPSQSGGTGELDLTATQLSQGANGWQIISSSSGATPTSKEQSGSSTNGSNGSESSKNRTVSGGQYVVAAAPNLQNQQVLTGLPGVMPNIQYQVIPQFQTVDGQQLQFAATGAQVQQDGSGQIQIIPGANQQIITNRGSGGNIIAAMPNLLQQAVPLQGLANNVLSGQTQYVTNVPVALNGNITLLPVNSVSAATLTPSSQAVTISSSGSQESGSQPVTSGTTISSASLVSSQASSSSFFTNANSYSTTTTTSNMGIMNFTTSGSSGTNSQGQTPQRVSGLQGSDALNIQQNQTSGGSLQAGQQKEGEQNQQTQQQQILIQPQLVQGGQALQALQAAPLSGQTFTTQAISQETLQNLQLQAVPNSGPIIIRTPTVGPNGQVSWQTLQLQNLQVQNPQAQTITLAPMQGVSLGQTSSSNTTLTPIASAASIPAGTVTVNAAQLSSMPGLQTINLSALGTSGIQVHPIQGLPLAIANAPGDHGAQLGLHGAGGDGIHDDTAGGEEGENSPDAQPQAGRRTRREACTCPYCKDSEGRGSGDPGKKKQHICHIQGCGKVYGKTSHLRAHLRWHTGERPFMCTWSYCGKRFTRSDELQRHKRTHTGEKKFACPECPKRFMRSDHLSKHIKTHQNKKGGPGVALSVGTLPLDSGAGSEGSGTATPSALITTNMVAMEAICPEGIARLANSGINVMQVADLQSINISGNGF
Sequence of Steroid hormone receptor ERR1 (Homo sapiens) (P11474 whole entry, looked up, the tested form may be a part): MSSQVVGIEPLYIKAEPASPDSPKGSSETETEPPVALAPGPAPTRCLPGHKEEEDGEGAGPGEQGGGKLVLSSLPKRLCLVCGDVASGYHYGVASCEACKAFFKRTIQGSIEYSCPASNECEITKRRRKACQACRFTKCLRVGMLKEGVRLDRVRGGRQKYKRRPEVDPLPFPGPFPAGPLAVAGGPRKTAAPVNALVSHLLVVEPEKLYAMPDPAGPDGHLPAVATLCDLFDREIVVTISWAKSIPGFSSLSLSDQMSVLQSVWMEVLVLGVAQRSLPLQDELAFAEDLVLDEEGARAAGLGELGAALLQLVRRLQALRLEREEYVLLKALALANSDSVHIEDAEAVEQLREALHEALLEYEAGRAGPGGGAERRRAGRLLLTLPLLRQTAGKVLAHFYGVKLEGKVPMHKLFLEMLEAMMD

CC1(C)CCC(=Cc2ccc(Cl)cc2)C1(O)Cn1cncn1 (centres undefined)
active: [3] 3.16 µM | [4] 29.7 µM | [8] 15 µM | [14] 8.04 µM
not listed: [19]
inactive: all other assays above

O=c1n(Cl)c(=O)n(Cl)c(=O)n1Cl
active: [3] 50 µM
not listed: [19]
inactive: all other assays above

CC1(C)C(C(=O)OC(C#N)c2cccc(Oc3ccccc3)c2)C1(C)C (centres undefined)
active: [3] 1.74 µM | [4] 11 µM | [14] 6.46 µM | [16] 21.3 µM
not listed: [18] | [19]
inactive: all other assays above

CC(C)(C)C(=O)C(Oc1ccc(Cl)cc1)n1cncn1 (centres undefined)
active: [1] 19.5 µM | [3] 5.02 µM | [4] 50 µM | [14] 34.4 µM | [16] 18.5 µM
not listed: [19]
inactive: all other assays above

CSC(=O)c1c(C(F)F)nc(C(F)(F)F)c(C(=O)SC)c1CC(C)C
active: [3] 0.451 µM | [14] 0.789 µM | [16] 8.26 µM
not listed: [19]
inactive: all other assays above

O=C(Nc1ccccc1-c1ccc(Cl)cc1)c1cccnc1Cl
active: [1] 17.7 µM | [3] 4.77 µM | [7] 19.8 µM | [14] 13.7 µM
not listed: [18]
inactive: all other assays above

CCOc1nc(F)cc2nc(S(=O)(=O)Nc3c(Cl)cccc3Cl)nn12
active: [3] 10.1 µM
not listed: [16] | [19]
inactive: all other assays above
